Compounds without any hit were thinned out: in the full panel of roughly 79,000, 15% have a hit. Active and inactive are the calls of the source. Cut-off read from the data, not from the text of the source: active = growth inhibition above about 70%; inactive = the rest.
Key:
[1] = NCI Yeast Anticancer Drug Screen. Data for the rad52 strain (AID 147);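 note: 0% = growth of vehicle-treated control cultures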; details: S. cerevisiae rad52 mutant growth inhibition, active compounds read high
How it was run: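 Genetically altered yeast (DNA damage repair defect) treated with compound; inhibition calculated relative to vehicle.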

[2] = NCI Yeast Anticancer Drug Screen. Data for the wt1 strain (AID 149);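 note: 0% = growth of vehicle-treated wt1 cultures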; details: S. cerevisiae wt1 strain (SPY 50644) growth inhibition, active compounds read high
How it was run: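 wt1 strain grown with compound or vehicle; inhibition taken from the growth difference.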

[3] = NCI Yeast Anticancer Drug Screen. Data for the rad50EPP+ strain (AID 151);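 note: 0% = growth of vehicle-treated control cultures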; details: S. cerevisiae rad50 mutant strain, active compounds read high
How it was run: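 Strain rad50EPP+; compound exposure; % growth inhibition vs vehicle.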

[4] = NCI Yeast Anticancer Drug Screen. Data for the mgt1 strain (AID 153); details: S. cerevisiae mgt1 mutant growth inhibition, active compounds read high
How it was run: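 Read-out: yeast growth inhibition vs vehicle control. Strain mgt1, drawn from a panel altered in DNA damage repair or cell cycle control.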

[5] = NCI Yeast Anticancer Drug Screen. Data for the rad50 strain (AID 155);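 note: 0% = growth of vehicle-only cultures of the same strain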; details: S. cerevisiae rad50 strain growth inhibition, active compounds read high
How it was run: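 DNA repair mutant yeast, compound exposure, growth read-out; inhibition is taken relative to vehicle.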

[6] = NCI Yeast Anticancer Drug Screen. Data for the mec2-1 strain (AID 157); details: S. cerevisiae mec2-1 strain, active compounds read high
How it was run: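 Cells of the genetically defined mec2-1 yeast strain are incubated with test compound. Inhibition of growth is calculated against vehicle-treated controls.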

[7] = NCI Yeast Anticancer Drug Screen. Data for the rad14 strain (AID 159);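 note: 0% = growth of vehicle-treated control cultures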; details: S. cerevisiae rad14 strain growth inhibition, active compounds read high
How it was run: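 DNA repair-defective yeast, compound-exposed; % growth inhibition derived by comparison with vehicle-treated controls.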

[8] = NCI Yeast Anticancer Drug Screen. Data for the sgs1 mgt1 strain (AID 161);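 note: 0% = growth of cultures given vehicle only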; details: S. cerevisiae sgs1 mgt1 strain, active compounds read high
How it was run: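 Mutant yeast exposed to compound; growth scored against vehicle-only wells.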

[9] = NCI Yeast Anticancer Drug Screen. Data for the CLN2oe strain (AID 163);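 note: 0% = growth of vehicle-only control cultures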; details: S. cerevisiae CLN2oe strain, active compounds read high
How it was run: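 Strain altered in cell-cycle control, incubated with compound; growth compared to solvent-treated controls.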

[10] = NCI Yeast Anticancer Drug Screen. Data for the cln2 rad14 strain (AID 165);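 note: 0% = growth equal to vehicle treated cultures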; details: S. cerevisiae cln2 rad14 strain, active compounds read high
How it was run: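 The screen exposed genetically defined yeast (cln2 rad14) to test compounds and scored growth inhibition relative to vehicle-treated controls.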

[11] = NCI Yeast Anticancer Drug Screen. Data for the bub3 strain (AID 167); details: S. cerevisiae bub3 mutant strain, active compounds read high
How it was run: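 In this screen, a yeast mutant lacking normal mitotic checkpoint function is challenged with compound. Relative growth versus vehicle gives the inhibition value.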

[12] = NCI Yeast Anticancer Drug Screen. Data for the wt2 strain (AID 169);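 note: 0% = growth of vehicle-treated yeast cultures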; details: S. cerevisiae wt2 strain growth inhibition, active compounds read high
How it was run: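 Steps: yeast strain treated with compound; growth recorded; inhibition calculated relative to cultures given vehicle alone.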

[13] = NCI Yeast Anticancer Drug Screen. Data for the mlh1 strain (AID 171);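 note: 0% = growth of vehicle-treated control cultures of the same strain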; details: S. cerevisiae mlh1 strain growth inhibition, active compounds read high
How it was run: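 Yeast screen: mutant strain plus compound, growth scored against vehicle control wells.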

[14] = NCI Yeast Anticancer Drug Screen. Data for the sgs1 strain (AID 173);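 note: 0% = growth of vehicle-only control cultures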; details: S. cerevisiae sgs1 mutant, active compounds read high
How it was run: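 Inhibition of yeast growth served as the measure. The mutant strain was treated with each compound, and growth was normalised to cultures receiving vehicle alone.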

[15] = NCI Yeast Anticancer Drug Screen. Data for the mlh1 rad18 strain (AID 175); details: S. cerevisiae mlh1 rad18 strain growth inhibition, active compounds read high
How it was run: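 Compound-treated yeast growth, normalised to vehicle controls. Strain bears defined DNA repair mutations.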

[16] = NCI Yeast Anticancer Drug Screen. Data for the rad18 strain (AID 177); details: S. cerevisiae rad18 mutant growth inhibition, active compounds read high
How it was run: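 Inhibition values reflect reduced yeast growth compared with vehicle-treated controls, using a strain engineered with a DNA damage repair defect.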

[17] = at 5.0 µM (retest, dose inferred, filed as 0.5)
[18] = at 50.0 µM (retest, dose inferred, filed as 5.0)

Measured: growth inhibition

Nc1cc(Cl)ccc1Nc1ccccc1
active: [2]; at 100.0 µM 94% | [4]; at 100.0 µM 85% | [5]; [18] 99% | [5]; at 50.0 µM 79.2% | [5]; at 100.0 µM 93% | [6]; [18] 99% | [6]; at 50.0 µM 79.8% | [6]; at 100.0 µM 92% | [7]; at 100.0 µM 87% | [8]; [18] 91% | [8]; at 50.0 µM 83.5% | [9]; at 100.0 µM 84% | [10]; [18] 95% | [11]; [18] 92% | [11]; at 50.0 µM 84% | [11]; at 100.0 µM 93% | [12]; at 100.0 µM 95% | [13]; at 100.0 µM 79% | [14]; at 100.0 µM 89% | [15]; [18] 99% | [15]; at 50.0 µM 84% | [16]; at 100.0 µM 85%
inactive: [1]; at 1.2 µM -25% | [1]; at 3.7 µM -22% | [1]; at 11.0 µM -27% | [1]; at 33.0 µM -18% | [1]; at 100.0 µM 68% | [2]; at 1.2 µM -31% | [2]; at 3.7 µM -26% | [2]; at 11.0 µM -25% | [2]; at 33.0 µM -17% | [3]; at 1.2 µM -58% | [3]; at 3.7 µM -21% | [3]; at 11.0 µM -19% | [3]; at 33.0 µM 28% | [3]; at 100.0 µM 69% | [4]; at 1.2 µM -25% | [4]; at 3.7 µM -15% | [4]; at 11.0 µM -10% | [4]; at 33.0 µM -1% | [5]; at 1.2 µM -21% | [5]; at 3.7 µM -15% | [5]; [17] 60% | [5]; at 11.0 µM -8% | [5]; at 33.0 µM 16% | [6]; at 1.2 µM -42% | [6]; at 3.7 µM -6% | [6]; [17] 65% | [6]; at 11.0 µM -49% | [6]; at 33.0 µM -33% | [7]; at 1.2 µM -7% | [7]; at 3.7 µM -13% | [7]; at 11.0 µM -14% | [7]; at 33.0 µM 1% | [8]; [17] 9% | [9]; at 1.2 µM 5% | [9]; at 3.7 µM 3% | [9]; at 11.0 µM -1% | [9]; at 33.0 µM 3% | [10]; [17] 24% | [10]; at 50.0 µM 61.1% | [11]; at 1.2 µM -21% | [11]; at 3.7 µM -16% | [11]; [17] 20% | [11]; at 11.0 µM -24% | [11]; at 33.0 µM -8% | [12]; at 1.2 µM -15% | [12]; at 3.7 µM -15% | [12]; at 11.0 µM -22% | [12]; at 33.0 µM 5% | [13]; at 1.2 µM -85% | [13]; at 3.7 µM -70% | [13]; at 11.0 µM -31% | [13]; at 33.0 µM -25% | [14]; at 1.2 µM -53% | [14]; at 3.7 µM -36% | [14]; at 11.0 µM -35% | [14]; at 33.0 µM 4% | [15]; [17] 62% | [16]; at 1.2 µM -15% | [16]; at 3.7 µM -39% | [16]; at 11.0 µM -24% | [16]; at 33.0 µM -15%
